# Assay results reported in the supplement of paper PMC12045047.
# System: primary human airway basal cells (HBEC, luciferase-transduced)
# Experiment: proliferation (luciferase bioluminescence) Z score relative to plate mean; higher = more proliferation / more cells, active = 1.96 or more
# Conditions: donor: 1; 0.5 µM; library: ENZO Libraries; 4 days
# Protocol: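 Primary human bronchial epithelial (airway basal) cells from two donors, lentivirally transduced with pHIV-Luc-ZsGreen, were seeded at 2000 cells/well in 384-well plates in FAD medium with ENZO or Prestwick library compounds and cultured for 4 days. Luciferin was then added and bioluminescence was read as a measure of cell number. Relative light units were converted to Z scores against the plate, and the mean of triplicate wells is reported.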
row,SMILES,proliferation
1,O=c1oc(Cl)c(Cl)c2ccccc12 [34-Dichloroisocoumarin],0.257 (inactive)
2,CC1(C)C[C@@H]1C(=O)N/C(=C\CCCCSC[C@H](N)C(=O)O)C(=O)O [Cilastatin],-0.499 (inactive)
3,CN(C)c1ccc(/C=C2/C(=O)Nc3ccccc32)cc1,-0.0148 (inactive)
4,CC(=O)Nc1ccc(C(=O)Nc2ccccc2N)cc1,0.183 (inactive)
5,NCCCC[C@H](N[C@@H](CCc1ccccc1)C(=O)O)C(=O)N1CCC[C@H]1C(=O)O [Lisinopril],-0.405 (inactive)
6,CCCCC[C@H](CC(=O)NO)C(=O)N[C@H](C(=O)N1CCC[C@H]1CO)C(C)C [Actinonin],-0.508 (inactive)
7,NC(N)=NCCC[C@H](NC(=O)[C@@H]1CCCN1C(=O)[C@H](N)Cc1ccccc1)C(=O)CCl,0.533 (inactive)
8,O=C1Nc2ccccc2/C1=C1/Nc2ccccc2C1=O [Indirubin],-0.759 (inactive)
9,CC(C(=O)Nc1cccc(/N=C/c2c(O)ccc3ccccc23)c1)c1ccccc1 (stereo not given) [Salermide],-0.719 (inactive)
10,O=C(O)CCCc1ccccc1,-0.468 (inactive)
11,N#CC(=Cc1ccc2[nH]ccc2c1)C(N)=C(C#N)C#N,0.0615 (inactive)
12,CCCCCCCCCCCCC/C=C/[C@@H](O)[C@@H](N)CO [D-erythro-Sphingosine],-0.0291 (inactive)
13,COC(=O)C[C@H](NC(=O)[C@H](C)NC(=O)[C@@H](NC(=O)OCc1ccccc1)C(C)C)C(=O)CF,-0.208 (inactive)
14,Cn1cnc2c(NCc3ccccc3)nc(NCCO)nc21 [Olomoucine],0.166 (inactive)
15,C=C(C)[C@@H](CC=C(C)C)C[C@@]12C[C@@H](CC=C(C)C)C(C)(C)[C@@](CC=C(C)C)(C(=O)C(C(=O)c3ccc(O)c(O)c3)=C1O)C2=O [Garcinol],-0.468 (inactive)
16,O=C1Cc2c([nH]c3ccc(Br)cc23)-c2ccccc2N1 [Kenpaullone],3.89 (active)
17,CC(C)CC(=O)N[C@H](C(=O)N[C@H](C(=O)N[C@@H](CC(C)C)[C@@H](O)CC(=O)N[C@@H](C)C(=O)N[C@@H](CC(C)C)[C@@H](O)CC(=O)O)C(C)C)C(C)C [Pepstatin A],0.161 (inactive)
18,COc1cc2ncc(-c3ccccc3)nc2cc1OC,2.2 (active)
19,CCCC(CCC)C(=O)NO [Valproic acid hydroxamate],-0.292 (inactive)
20,O=C1Nc2ccc([N+](=O)[O-])cc2C1=O [5-Nitroisatin],0.112 (inactive)

# Same assay, conditions: donor: 1; 5 µM; library: ENZO Libraries; 4 days
row,SMILES,proliferation
1,O=c1oc(Cl)c(Cl)c2ccccc12 [34-Dichloroisocoumarin],0.055 (inactive)
2,CC1(C)C[C@@H]1C(=O)N/C(=C\CCCCSC[C@H](N)C(=O)O)C(=O)O [Cilastatin],-0.038 (inactive)
3,CN(C)c1ccc(/C=C2/C(=O)Nc3ccccc32)cc1,1.43 (inactive)
4,CC(=O)Nc1ccc(C(=O)Nc2ccccc2N)cc1,-0.038 (inactive)
5,NCCCC[C@H](N[C@@H](CCc1ccccc1)C(=O)O)C(=O)N1CCC[C@H]1C(=O)O [Lisinopril],0.0284 (inactive)
6,CCCCC[C@H](CC(=O)NO)C(=O)N[C@H](C(=O)N1CCC[C@H]1CO)C(C)C [Actinonin],-0.446 (inactive)
7,NC(N)=NCCC[C@H](NC(=O)[C@@H]1CCCN1C(=O)[C@H](N)Cc1ccccc1)C(=O)CCl,-0.142 (inactive)
8,O=C1Nc2ccccc2/C1=C1/Nc2ccccc2C1=O [Indirubin],-1.2 (inactive)
9,CC(C(=O)Nc1cccc(/N=C/c2c(O)ccc3ccccc23)c1)c1ccccc1 (stereo not given) [Salermide],-0.645 (inactive)
10,O=C(O)CCCc1ccccc1,-0.326 (inactive)
11,N#CC(=Cc1ccc2[nH]ccc2c1)C(N)=C(C#N)C#N,-0.386 (inactive)
12,CCCCCCCCCCCCC/C=C/[C@@H](O)[C@@H](N)CO [D-erythro-Sphingosine],0.187 (inactive)
13,COC(=O)C[C@H](NC(=O)[C@H](C)NC(=O)[C@@H](NC(=O)OCc1ccccc1)C(C)C)C(=O)CF,-0.0506 (inactive)
14,Cn1cnc2c(NCc3ccccc3)nc(NCCO)nc21 [Olomoucine],-0.244 (inactive)
15,C=C(C)[C@@H](CC=C(C)C)C[C@@]12C[C@@H](CC=C(C)C)C(C)(C)[C@@](CC=C(C)C)(C(=O)C(C(=O)c3ccc(O)c(O)c3)=C1O)C2=O [Garcinol],-0.215 (inactive)
16,O=C1Cc2c([nH]c3ccc(Br)cc23)-c2ccccc2N1 [Kenpaullone],-0.683 (inactive)
17,CC(C)CC(=O)N[C@H](C(=O)N[C@H](C(=O)N[C@@H](CC(C)C)[C@@H](O)CC(=O)N[C@@H](C)C(=O)N[C@@H](CC(C)C)[C@@H](O)CC(=O)O)C(C)C)C(C)C [Pepstatin A],0.196 (inactive)
18,COc1cc2ncc(-c3ccccc3)nc2cc1OC,2.78 (active)
19,CCCC(CCC)C(=O)NO [Valproic acid hydroxamate],-0.132 (inactive)
20,O=C1Nc2ccc([N+](=O)[O-])cc2C1=O [5-Nitroisatin],-0.27 (inactive)
